Only some compounds are listed: those with a hit (about 11% of all), similar ones and a draw of the others.
HPGD inh – inhibitors of human 15-hydroxyprostaglandin dehydrogenase (HPGD) | P15428 | purified HPGD, NADH fluorescence kinetic, PGE2 substrate | Potency, µM, for the others: top-dose activity change, negative = inhibition, usual class: inhibitors | 150,000 compounds, 4.3% hits; active means well fitted inhibition curve with a large enough effect, not every such curve was filed as active; inconclusive means small, poorly fitted or top-dose-only effect, or another doubt; inactive means no such curve, though single readings can be large or run the other way; further: potency means the concentration at half of the fitted maximal effect
Target sequence (P15428 whole entry, looked up): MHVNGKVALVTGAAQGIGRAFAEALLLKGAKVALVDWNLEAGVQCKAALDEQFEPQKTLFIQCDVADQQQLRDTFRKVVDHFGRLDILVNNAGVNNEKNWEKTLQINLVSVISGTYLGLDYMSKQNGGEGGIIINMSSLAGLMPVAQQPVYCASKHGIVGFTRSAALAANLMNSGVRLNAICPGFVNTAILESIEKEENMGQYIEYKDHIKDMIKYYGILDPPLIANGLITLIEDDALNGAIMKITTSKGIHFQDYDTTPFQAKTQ
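20 nM HPGD preincubated 15 min at room temperature with compound in 50 mM Tris-HCl pH 8, 0.01% Tween 20. Started with 1 mM NAD+ and 30 uM prostaglandin E2; NADH fluorescence (360/450 nm) read 5 times over 30-s intervals, last minus first.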
PNC inhibitor – inhibitors of perinucleolar compartment assembly | 140,000 compounds, 3.1% hits | activity change (PNC), negative = inhibition, % at 10 µM | PC3M PTB-GFP, PNC prevalence imaging, 16 h; stronger effect = lower value | AID 2417;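 active means readout at or below -70, meaning at least 70% loss of cells showing the perinucleolar compartment, a nuclear body marking cancer cells; inconclusive means readout between -30 and a set limit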;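 further: plate controls were DMSO wells for no effect and camptothecin positive control wells for full effect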
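Compounds are pinned in duplicate onto adhered PC3M cells stably expressing GFP-tagged PTB and incubated 16 h at 37 C. Cells are then fixed, nuclei stained with Hoechst, and PNC-positive cells counted.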
12-hLO inh – 12-hLO (ALOX12) enzyme inhibition. purified 12-hLO, xylenol orange hydroperoxide absorbance. Potency, µM (doses to about 57.1 µM), inactives show at the top dose activity change, negative = inhibition, most hits filed as inhibitors. 150,000 compounds, 0.12% hits. AID 1452; further: potency means the concentration at half of the fitted maximal effect; nearly all actives have a fitted effect of over 55% in size
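Lipoxygenase turnover measured by absorbance at 573 and 405 nm after Fe-XO development. Human 12hLO 150 nM, arachidonate 40 uM, pH 7.0 Hepes buffer with detergent; 15 min compound preincubation, 30 min reaction.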
IMPase Li cell – membrane-permeable IMPase blocker, potentiated with lithium. Potency, µM (highest dose often 59.4 µM), inactives show at the highest dose activity, negative = IMPase inhibition, actives largely listed as inhibitors. 210,000 compounds, 0.35% hits. AID 1457. CHO-M1 cells, IP1 TR-FRET (IP-One), carbachol + lithium;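 further: IP1 builds up when IMPase is blocked and the TR-FRET signal falls; potency means the concentration at half of the fitted maximal effect; plate controls were basal vehicle for no effect and high inhibitor control for full effect; nearly all actives have a fitted effect of over 50% in size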
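CHO cells stably expressing M1 receptor (2000/well) were cultured 16–30 h, then exposed to compounds with a small lithium addition for 30 min at 37C. IP1 was measured by TR-FRET competition; AC50 from Hill fits.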
IMPase inh – IMPase inhibition in cells. P97697. CHO-M1 cells, IP1 accumulation, HTRF TR-FRET ratio. inhibition (IP1 accumulation), % at 46.1 µM. 120,000 tested, under 10 active. AID 901; active means well fitted curve in the direction sought with a large enough effect in the signal ratio, not every such curve was filed as active; inconclusive means small, poorly fitted or top-dose-only effect, or a change in a side signal; inactive means no such curve, though single readings can be large or run the other way; the % refers to the signal ratio;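 further: cells stimulated with carbachol in lithium chloride buffer; plate controls were DMSO basal wells for no effect and reference inhibitor wells for full effect; higher means more IMPase inhibition seen as more IP1 and lower FRET ratio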
Target sequence (P97697 whole entry, looked up): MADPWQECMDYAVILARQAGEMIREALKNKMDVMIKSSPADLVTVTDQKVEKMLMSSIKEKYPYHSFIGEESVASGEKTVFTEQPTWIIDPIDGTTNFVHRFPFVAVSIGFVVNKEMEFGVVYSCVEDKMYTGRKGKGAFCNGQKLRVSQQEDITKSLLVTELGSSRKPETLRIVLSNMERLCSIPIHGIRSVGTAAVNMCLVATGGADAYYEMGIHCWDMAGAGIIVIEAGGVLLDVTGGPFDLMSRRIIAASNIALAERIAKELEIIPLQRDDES
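CHO-M1, 2000 cells/well, cultured 16–30 h; cpd up to 46 uM; carbachol (50 uM solution, stimulation buffer w/ 50 mM LiCl, pH 7.4), 30 min 37C; IP-One TR-FRET, 10 min RT; Ex 320/Em 665, 620; Hill-fit AC50.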
ALDH1A1 inh – inhibitors of human aldehyde dehydrogenase 1A1; P00352; Purified ALDH1A1, NADH fluorescence, propionaldehyde substrate; Potency, µM (doses to about 75.3 µM), for the others: at the highest dose activity, negative = inhibition, usual class: inhibitors; 220,000 compounds, 7.3% hits; active means well fitted inhibition curve with a large enough effect, not every such curve was filed as active; inconclusive means small, poorly fitted or top-dose-only effect, or another doubt; inactive means no such curve, though single readings can be large or run the other way;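 further: potency means the concentration at half of the fitted maximal effect; plate controls were no enzyme wells and a reference inhibitor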
The depositor's hits bear a star; ? = inconclusive; . = no result given; [ ] = dose if it differs, or a comment. Unless noted, the call rests on the fitted dose curve; in most records, active means well fitted curve in the direction sought with a large enough effect; inconclusive means small, poorly fitted or top-dose-only effect, or another doubt; inactive means no such curve, though single readings can be large; an effect the other way counts as inactive or inconclusive. Unless noted, on the % scale 0 is the no-effect control and ±100 the full control effect.

SMILES	HPGD inh	PNC inhibitor	12-hLO inh	IMPase Li cell	IMPase inh	ALDH1A1 inh
O=[N+]([O-])c1cc2oc3c(c2c(C=NCc2ccccc2)c1O)CCCC3	-15%	18	-5%	15%	.	?
Cc1sc2ncnc(Sc3ccccc3C(=O)O)c2c1C	.	.	.	4.5µM*	.	6%
COc1ccc(N2C(=O)c3ccccc3C2=O)cc1	.	.	.	8%	.	4%
CCOc1[nH]c(/N=C/c2ccco2)c(C#N)c1C#N	?	23	-11%	11%[38.3 µM]	-5	20µM*
Cc1cc(C)cc(C(=O)N(C)[C@H](Cc2ccc(-c3ccccc3)cc2)C(=O)N[C@@H](Cc2c[nH]c3ccccc23)C(=O)O)c1	6%	.	-12%	8%	0	0%
Cn1ccnc1SCC(=O)c1ccc(Cl)cc1	.	.	.	-1%	.	14µM*
CCOC(=O)CCCSc1nc2sc3c(c2c(=O)[nH]1)CCC3	3.5µM*	-7	2%	6%[38.3 µM]	-7	-2%
O=C(C1CCCN(S(=O)(=O)c2ccc(Br)s2)C1)N1CCCCCC1 (stereo not given)	-11%	-3	-17%	7%[38.3 µM]	4	5.6µM*
O=C(CSc1nc2ccccc2c(=O)[nH]1)N1CCCCCC1	?	9	-1%	-1%[38.3 µM]	-15	?
Cc1ccc(C)c(NS(=O)(=O)c2cc(C(N)=O)ccc2C)c1	-11%	-81*	-6%	7%[38.3 µM]	-2	-2%
O=C1[C@@H]2[C@H](C(=O)N1O)[C@H]1C=C[C@@H]2C1	-9%	33	1%	19%[38.3 µM]	-9	0.63µM*
O=C(Nc1cccc(C(=O)N2CCCC2)c1)c1ccccc1Cl	-16%	-21	4%	15%[38.3 µM]	5	4µM*
O=C(NC(=S)N1CCCCCC1)c1ccccc1Cl	.	.	.	3%	.	-2%
O=C(COc1ccccc1)NCC(=O)Nc1cccc(S(=O)(=O)NC2=NCCC2)c1	.	.	.	-4%	.	12%
COc1cccc(-c2ccc(=O)n(CC(=O)Nc3ccc(C(=O)N4CCCC4)cc3)n2)c1	13µM*	32	-5%	11%[38.3 µM]	0	?
O=C(CSC1=Nc2ccccc2C2=NC(CCC(=O)NC3CCCCC3)C(=O)N12)Nc1cccc(C(F)(F)F)c1 (stereo not given)	.	.	.	.	2	.
CCC1CCc2nc3sc(C(=O)Nc4ccc(C)cc4C)c(N)c3cc2C1 (stereo not given)	.	.	.	.	-13	.
COc1ccc(NC(=O)N/C=C/c2ccco2)cc1	.	.	.	-7%	.	28µM*
CCCn1cc(NC(=O)c2cc3n(n2)C(C(F)(F)F)CC(c2ccccc2)N3)cn1 (stereo not given)	-7%	-87*	1%	5%[38.3 µM]	3	12%
c1ccc(-c2cc3c(N4CCOCC4)ncnc3s2)cc1	?	-97*	5%	3%[38.3 µM]	5	?
COc1ccc(C(C)=O)c(O)c1	18µM*	.	-2%	4%	.	?
NS(=O)(=O)c1ccc(CCNC(=O)c2cc(-c3ccccn3)nc3ccc(Br)cc23)cc1	.	.	.	11µM*	.	-3%
O=C1C[C@H]2OCC=C3CN4CC[C@@]5(C(=O)O)[C@H](N1)[C@H]2[C@H]3C[C@H]45	.	.	0%[11.4 µM]	.	.	.
O=C(O)/C=C/c1ccc(OCc2cccc(F)c2)cc1	.	.	.	-6%	.	-1%
Cc1ccc(C(=O)NCc2cccnc2)cc1S(=O)(=O)Nc1ccccc1	.	.	.	8%	.	5%
O=C(O)CCNCC(=O)O	-1%	.	-3%[11.4 µM]	-2%	.	11%[13.5 µM]
O=C1C2C3CCC(C3)C2C(=O)N1Cc1ccccc1 (stereo not given)	-12%	44	-6%	12%	10	-46%
Cc1ccc(NC(=O)CSC2=C(C#N)C(c3ccco3)CC(=O)N2)cc1 (stereo not given)	-6%	-20	-1%	-30%[38.3 µM]	0	14µM*
